Results filed as inconclusive are left out. Values without a mark were called inactive. The source made the active and inactive calls. Unless noted, the call rests on the fitted dose curve; in most records, active means well fitted curve in the direction sought with a large enough effect; inconclusive means small, poorly fitted or top-dose-only effect, or another doubt; inactive means no such curve, though single readings can be large; an effect the other way counts as inactive or inconclusive.

Assay [1] is described as follows: Primary qHTS for inhibitors of La Crosse Virus (LACV) - induced cell death in SH-SY5Y cells (AID 1508616).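 Further: top concentration of the series differs between compounds; 0% = infected DMSO wells and 100% = uninfected DMSO wells; higher means more rescue of cells from virus-induced death.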 The method, boiled down: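 Rescue of virus-induced death was read as ATPLite luminescence after 6 days at 37C, scaled between DMSO wells with LACV and without virus. Cells were SH-SY5Y, 6000/well, infected at 0.01 MOI after compound addition.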
On the technique in general: Quantitative high-throughput screening tests each substance at several concentrations.

In assay [2] the target is Calcium and integrin-binding protein 1 (Homo sapiens) (UniProt Q99828). Put plainly: Primary qHTS for Identification of Calcium Integrin Binding Protein 1 (CIB1) Competitor (AID 1508620). Further: top concentration of the series differs between compounds; on the % scale 0 is the no-effect control and ±100 the full control effect. The method, boiled down: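 Fluorescence polarization competition: GST-tagged CIB1 (1 uM final) preincubated with compound 15 min at room temperature, then FITC-labelled alphaIIb peptide (100 nM final) added. After 15 min at room temperature, polarization read at Ex 480/Em 540.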
Calcium and integrin-binding protein 1 (Homo sapiens), sequence (Q99828 whole entry, looked up): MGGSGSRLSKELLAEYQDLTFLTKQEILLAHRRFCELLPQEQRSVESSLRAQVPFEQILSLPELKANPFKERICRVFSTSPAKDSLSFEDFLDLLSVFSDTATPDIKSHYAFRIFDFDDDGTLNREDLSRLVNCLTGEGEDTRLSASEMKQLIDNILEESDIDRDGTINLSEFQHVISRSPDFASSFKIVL

A short description of assay [3]: Primary qHTS for small molecule stabilizers of the endoplasmic reticulum resident proteome: Secreted ER Calcium Modulated Protein (SERCaMP) assay (AID 1508630). Further: on the % scale 0 is the no-effect control and ±100 the full control effect. The essentials: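 The SH-SY5Y reporter protocol was run at 3 concentrations up to 38.3 uM (primary) or 11 concentrations (follow-up): 16 h compound, 100 nM thapsigargin for 4 h, then extracellular luciferase luminescence.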

Assay [4] is described as follows: A High-Content qHTS Against Drug Library for the Identification of Small Molecules that Inhibit DYT1 Early Onset Primary Dystonia-Associated Cell Pathology (AID 1645839; calls by dose curve; further: potency means the concentration at half of the fitted maximal effect). The method, boiled down:
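Cells were seeded and left for 24 h, then dosed with compound alongside tetracycline induction of mutant EGFP-TorsinA. They were incubated for 48 h, fixed in 4% paraformaldehyde, permeabilized and imaged for mislocalization (%pathology) and cell count.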

In assay [5] the target is Cytochrome P450 2D6 (Homo sapiens) (UniProt P10635). As to the kind of experiment: Cytochrome P450 family 2 subfamily D member 6 (CYP2D6) small molecule antagonists: luciferase biochemical (cell-free) qHTS assay (AID 1645840; active means well fitted curve in the direction sought with a large enough effect in the repeat runs; an effect the other way counts as inactive or inconclusive; further: nearly all actives have a fitted effect of over 55% in size; further: potency means the concentration at half of the fitted maximal effect). The method, boiled down:
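P450-Glo CYP2D6 system: proluciferin substrate converted by enzyme to luciferin, read by luminescence proportional to activity. Enzyme-substrate mix with compound 10 min at room temperature, then NADPH regeneration 1 h before detection reagent.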

Assay [6] addresses Cytochrome P450 2C9 (Homo sapiens) (UniProt P11712). Put plainly: Cytochrome P450 family 2 subfamily C member 9 (CYP2C9) small molecule antagonists: luciferase biochemical (cell-free) qHTS assay (AID 1645842; active means well fitted curve in the direction sought with a large enough effect in the repeat runs; an effect the other way counts as inactive or inconclusive; further: nearly all actives have a fitted effect of over 55% in size; further: potency means the concentration at half of the fitted maximal effect). The method, boiled down: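 P450-Glo CYP2C9 system: proluciferin substrate with enzyme in mix containing 0.4% BSA, 10 min at room temperature, then NADPH regeneration solution added and incubated 1 h at 37C. Detection reagent stopped reaction; luminescence read after 20 min as RLU.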

Assay [7] can be described thus: Primary qHTS for inhibitors of nuclear receptor binding SET domain protein 2 (NSD2) in an isogenic RCH-ACV NSD2 p.E1099K mutant (9B) (AID 1645876). Further: nearly all actives have a fitted effect of over 70% in size. Further: potency means the concentration at half of the fitted maximal effect.
A short description of assay [8]: Primary qHTS for inhibitors of nuclear receptor binding SET domain protein 2 (NSD2) in an RCH-ACV wild type WT cells (2C) (AID 1645877). Further: nearly all actives have a fitted effect of over 70% in size. Further: potency means the concentration at half of the fitted maximal effect.
A short description of assay [9]: Cell Viability qHTS for small molecule stabilizers of the endoplasmic reticulum resident proteome (AID 1508629).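 Further: human SH-SY5Y neuroblastoma cells carrying the GLuc-SERCaMP reporter; compound exposure about 46 h in total before the viability read; on the % scale 0 is the no-effect control and ±100 the full control effect.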 The note with it: cell viability counter-screen, 100 nM thapsigargin for final 4 h.
The target in assay [10] is Cytochrome P450 3A4 (Homo sapiens) (UniProt P08684). As to the kind of experiment: Cytochrome P450 family 3 subfamily A member 4 (CYP3A4) small molecule antagonists: luciferase qHTS assay (AID 1645841; active means well fitted curve in the direction sought with a large enough effect in the repeat runs; an effect the other way counts as inactive or inconclusive; further: nearly all actives have a fitted effect of over 45% in size). The essentials: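 P450-Glo CYP3A4 enzyme with proluciferin substrate preincubated 10 min with compound at room temperature, then NADPH regeneration 1 h. Luciferin detection reagent added for 20 min; luminescence recorded. Ketoconazole positive control.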
Cytochrome P450 3A4 (Homo sapiens), sequence (P08684 whole entry, looked up): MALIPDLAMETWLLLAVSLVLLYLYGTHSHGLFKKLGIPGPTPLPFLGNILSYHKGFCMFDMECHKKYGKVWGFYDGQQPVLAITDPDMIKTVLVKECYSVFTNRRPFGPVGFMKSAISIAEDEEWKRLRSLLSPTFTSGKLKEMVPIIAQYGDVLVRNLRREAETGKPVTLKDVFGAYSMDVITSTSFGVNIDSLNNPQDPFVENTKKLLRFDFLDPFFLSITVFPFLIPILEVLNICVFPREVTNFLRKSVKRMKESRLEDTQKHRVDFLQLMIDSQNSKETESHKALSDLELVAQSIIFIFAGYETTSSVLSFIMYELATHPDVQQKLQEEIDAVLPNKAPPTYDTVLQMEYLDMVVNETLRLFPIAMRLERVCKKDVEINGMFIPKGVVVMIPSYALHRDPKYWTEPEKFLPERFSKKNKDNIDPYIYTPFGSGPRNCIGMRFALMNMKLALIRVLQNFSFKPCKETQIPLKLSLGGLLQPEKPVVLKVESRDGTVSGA

The target in assay [11] is N-terminal Xaa-Pro-Lys N-methyltransferase 1 (Homo sapiens) (UniProt Q9BV86). As to the kind of experiment: Confirmatory qHTS for Inhibitors of N-terminal methyltransferase 1 (NTMT1): MTaseGlo Assay (AID 1645874).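 Further: luminescence from SAH made as NTMT1 methylates SPKRIA peptide using SAM; series mostly up to about 100 µM; 0% = DMSO control and -100% = no-enzyme control; nearly all actives have a fitted effect of over 65% in size.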 The method, boiled down:
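Inhibition was derived from luminescence after SAH-to-ATP conversion, scaled between no-enzyme and DMSO wells, then fitted by 4-parameter Hill. Conditions: 125 nM NTMT1, 100 uM SAM, 1 uM SPKRIA, 30 min RT.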

Cytochrome P450 2D6 (Homo sapiens), sequence (P10635 whole entry, looked up): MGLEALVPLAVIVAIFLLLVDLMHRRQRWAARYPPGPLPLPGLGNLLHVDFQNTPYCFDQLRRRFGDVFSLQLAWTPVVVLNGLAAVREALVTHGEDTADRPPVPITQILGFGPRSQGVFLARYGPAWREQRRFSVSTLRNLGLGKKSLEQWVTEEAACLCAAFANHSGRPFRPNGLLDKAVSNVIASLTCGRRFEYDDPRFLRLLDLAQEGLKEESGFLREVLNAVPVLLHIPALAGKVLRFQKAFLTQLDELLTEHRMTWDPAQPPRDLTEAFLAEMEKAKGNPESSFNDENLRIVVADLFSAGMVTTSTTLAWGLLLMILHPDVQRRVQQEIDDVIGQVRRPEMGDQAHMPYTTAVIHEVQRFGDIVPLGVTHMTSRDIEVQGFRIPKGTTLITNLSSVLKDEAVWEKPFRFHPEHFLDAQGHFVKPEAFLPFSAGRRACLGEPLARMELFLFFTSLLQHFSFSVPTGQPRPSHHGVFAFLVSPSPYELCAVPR
Cytochrome P450 2C9 (Homo sapiens), sequence (P11712 whole entry, looked up): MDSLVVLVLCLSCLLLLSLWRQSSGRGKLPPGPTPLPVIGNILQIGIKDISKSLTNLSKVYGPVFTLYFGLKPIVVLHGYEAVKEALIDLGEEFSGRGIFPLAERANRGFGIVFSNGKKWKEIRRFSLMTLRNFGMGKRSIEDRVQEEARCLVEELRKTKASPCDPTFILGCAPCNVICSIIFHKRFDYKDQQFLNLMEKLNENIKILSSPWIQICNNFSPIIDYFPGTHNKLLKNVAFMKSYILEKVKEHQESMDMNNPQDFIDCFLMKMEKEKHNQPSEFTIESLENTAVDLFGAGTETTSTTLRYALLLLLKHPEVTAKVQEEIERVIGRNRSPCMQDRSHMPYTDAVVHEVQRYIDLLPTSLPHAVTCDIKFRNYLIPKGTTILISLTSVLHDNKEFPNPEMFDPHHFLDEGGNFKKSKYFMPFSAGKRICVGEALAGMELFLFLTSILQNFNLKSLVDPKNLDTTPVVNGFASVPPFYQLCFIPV
N-terminal Xaa-Pro-Lys N-methyltransferase 1 (Homo sapiens), sequence (Q9BV86 whole entry, looked up): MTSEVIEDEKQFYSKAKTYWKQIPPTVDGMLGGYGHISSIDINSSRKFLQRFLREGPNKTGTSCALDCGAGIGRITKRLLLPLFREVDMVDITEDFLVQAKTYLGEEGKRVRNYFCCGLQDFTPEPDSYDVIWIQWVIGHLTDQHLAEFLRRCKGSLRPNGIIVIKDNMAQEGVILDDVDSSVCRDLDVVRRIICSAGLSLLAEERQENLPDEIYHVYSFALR

For the compound `C[C@]12CC[C@H]3[C@@H](CCC4=CC(=O)CC[C@@]43C)[C@@H]1CC[C@@H]2C(=O)CO`, the Potency result in assay [1], in assay [2], in assay [3], in assay [4], in assay [5] and in assay [6] was “inactive” in each case.

Consider `NC(=O)C(=O)N/N=C/c1ccc([N+](=O)[O-])o1`, for which the Potency result in assay [1], in assay [2], in assay [3], in assay [4] and in assay [6] was “inactive” each time. The Potency in assay [5] is 6.17 µM (active).

Consider `CCCSS/C(CCO)=C(\C)N(C=O)Cc1cnc(C)nc1N`, for which the Potency result in assay [1], in [2], in assay [3], in assay [4], in [5] and in assay [6] was “inactive” throughout. The results for the Potency in [7] and in assay [8] were 15 µM (active) and 16.8 µM (active), respectively.

As to `COc1c2occc2c(OC)c2c(=O)cc(C)oc12`, the Potency result in [1], in [2], in assay [3], in assay [4], in assay [7] and in assay [8] was “inactive” each time. Moreover, the Potency in assay [5] was 15.5 µM (active); in assay [6], 11 µM (active).

For the compound `CCCCC1=NC2(CCCC2)C(=O)N1Cc1ccc(-c2ccccc2-c2nn[nH]n2)cc1`, the Potency result in [1], in assay [2], in assay [3], in [4], in [5] and in [7] was “inactive” in each case. Further, the Potency result in assay [8] was “inactive”. The Potency in assay [6] was 17.4 µM (active).

With `CN1CCN(CCCN2c3ccccc3Sc3ccc(S(=O)(=O)N(C)C)cc32)CC1`, the Potency entry in assay [1] and in assay [2] was “inactive” each time. In assay [9], the max response is -9.17%. For the same compound, the Potency in assay [5] was 11 µM (active); in assay [8], 21.1 µM (active).

Regarding `Oc1cc(O)c2c(c1)O[C@H](c1ccc(O)c(O)c1)[C@H](O)C2`, the Potency entry in [1], in [2], in [3], in assay [4], in assay [5] and in [6] was “inactive” each time. Besides, the Potency entry in assay [7] and in assay [8] was “inactive” throughout.

In the case of `CO/N=C1\CN(c2nc3c(cc2F)c(=O)c(C(=O)O)cn3C2CC2)CC1CN` (stereo unspecified), the Potency result in assay [1], in assay [2], in assay [3], in assay [4], in assay [5] and in assay [6] was “inactive” each time.

`CCN(CC)C(=O)N1CCN(C)CC1`: the Potency entry in assay [1], in assay [2], in [3], in assay [4], in [5] and in assay [6] was “inactive” in each case. The Potency entry in assay [7] was “inactive”.

Regarding `CC[N+](CC)(CCNC(=O)C(=O)NCC[N+](CC)(CC)Cc1ccccc1Cl)Cc1ccccc1Cl`, the Potency result in [1], in [2], in [3], in assay [4], in assay [6] and in assay [7] was “inactive” throughout. In assay [8], the Potency result was “inactive”. The Potency in [5] was 15.5 µM (active).

In the case of `COc1cc(C(=S)N2CCOCC2)cc(OC)c1OC`, the Potency entry in [1], in assay [2], in assay [3], in [4], in assay [5] and in assay [6] was “inactive” throughout. For the same compound, the Potency result in assay [7] and in assay [8] was “inactive” throughout.

For `OC[C@@H](O)[C@@H](O[C@@H]1O[C@H](CO)[C@H](O)[C@H](O)[C@H]1O)[C@H](O)[C@@H](O)CO`, the Potency result in assay [1], in assay [2], in assay [3], in [4], in assay [5] and in assay [6] was “inactive” throughout. The Potency entry in assay [7] and in assay [8] was “inactive” each time.

For `O=C1OC2(c3ccc(O)cc3Oc3cc(O)ccc32)c2ccccc21`, the Potency entry in assay [1], in assay [2], in assay [3], in [5] and in [6] was “inactive” each time. In assay [4], the Potency was 7.08 µM (active).

With `C[C@@H]1C[C@H]2[C@@H]3CCC4=CC(=O)C=C[C@]4(C)[C@@]3(F)[C@@H](O)C[C@]2(C)[C@H]1C(=O)CO`, the Potency entry in [1], in assay [2], in [3], in assay [4] and in assay [5] was “inactive” throughout. Also, in [6], the Potency is 11 µM (active).

As to `N[C@@H](CCC(=O)N[C@@H](CS)C(=O)NCC(=O)O)C(=O)O`, the Potency entry in assay [1], in [2], in assay [3], in assay [4], in [5] and in assay [6] was “inactive” each time. Besides, the Potency result in assay [7] and in assay [8] was “inactive” in each case.

As for `CN1CCC[C@@H]1c1cccnc1`, the Potency entry in assay [1], in assay [2], in assay [3], in assay [4], in assay [5] and in [7] was “inactive” each time. In addition, the Potency result in assay [8] was “inactive”. Besides, the call in assay [10] was inactive.

Turning to `c1ccc(CNCCNCc2ccccc2)cc1`, the Potency entry in assay [1], in [2], in assay [3], in assay [4], in assay [6] and in [7] was “inactive” throughout. In [8], the Potency result is “inactive”. For the same compound, the Potency in assay [5] was 0.692 µM (active).

With `O=C(Nc1ccc(Cl)c(Cl)c1)C1CC1`, the Potency entry in assay [1], in [2], in assay [3], in assay [4] and in assay [5] was “inactive” each time.

Turning to `C[C@]12CC[C@@H]3c4ccc(O)cc4CC[C@H]3[C@@H]1C[C@@H](O)[C@@H]2O`, the Potency entry in [1], in assay [2], in assay [3], in [4], in assay [5] and in assay [6] was “inactive” each time. In addition, the Potency result in [11] and in assay [7] was “inactive” each time.

Regarding `CCCCN1CCCC1C(=O)Nc1c(C)cc(C)cc1C` (stereo unspecified), the Potency result in assay [1], in [2], in assay [3], in [4] and in [6] was “inactive” in each case. Besides, the Potency in [5] is 3.89 µM (active).

Take `CCOC(=O)/C=C(C)/C=C/C=C(C)/C=C/c1c(C)cc(OC)c(C)c1C`: the Potency result in [1], in [2], in assay [3] and in assay [4] was “inactive” in each case. Moreover, the Potency in assay [6] is 7.76 µM (active).

Take `COC(=O)[C@@H]1CC2=CC(=O)CC[C@]2(C)[C@@]23O[C@@H]2C[C@@]2(C)[C@@H](CC[C@@]24CCC(=O)O4)[C@H]13`: the Potency entry in assay [1], in assay [2], in [3], in [4], in [6] and in assay [7] was “inactive” each time. In addition, the Potency entry in assay [8] was “inactive”.

As for `O=C1c2ccccc2C(=O)C1c1ccccc1`, the Potency entry in assay [1], in assay [2], in assay [3], in assay [4], in assay [5] and in assay [6] was “inactive” each time. Also, the Potency entry in [7] and in assay [8] was “inactive” throughout.

The values above are taken from PubChem BioAssay (NCATS).
